Data published in PubChem BioAssay AID2253 (Southern Research Specialized Biocontainment Screening …, 2010).
Screen size: about 2,200 compounds; about 1,300 (59%) were called active. How the calls were made is not given here. The set was probably picked from earlier hits. The list is a sample of the results. Measured potencies and affinities stand elsewhere.

Experiment: human monocytic cell viability reduction – S. typhimurium screen hits, cytotoxicity control for Salmonella PhoP regulon inhibitors, dose response (AID 2253)
Conditions: THP-1 viability, CellTiter-Glo luminescence, 72 h; series mostly up to 50 µM

Compound	outcome
CCn1cc(C(=O)O)c(=O)c2cc3c(cc21)OCO3	inactive
CCCn1c(N)c(C(=O)COC(=O)c2c(C)noc2C)c(=O)n(C)c1=O	inactive
Cc1ccccc1-n1c(=O)c2ccccc2n2cnnc12	inactive
Cc1cc(C(=O)COC(=O)CNC(=O)c2ccco2)c(C)n1Cc1ccco1	inactive
O=C(O)Cn1cc(C(=O)c2ccco2)c2ccccc21	inactive
COc1ccc(N2CCN(C(=O)C3CCCO3)CC2)cc1 (stereo not given)	inactive
Cc1ccc(C)n1-c1cccc(N)c1	inactive
Cc1cc(C(=O)N/N=C/c2ccc[nH]2)no1	inactive
N/C(=N\OC(=O)c1ccc(F)cc1)c1nonc1N	inactive
CC(=O)N/N=C/c1ccc(OCCOc2ccc(Br)cc2)cc1	inactive
CCOC(=O)C1=C(C)N(CCO)C(=O)NC1c1cccc(O)c1 (stereo not given)	inactive
Cc1cc(C)n(-c2ccc(C(=O)OCC(=O)Nc3ccc([N+](=O)[O-])cc3)cc2)n1	inactive
Cc1ccc(/C=N/NC(=O)Cn2cnc3ccccc32)o1	inactive
COc1ccc(OC)c(C(C(=O)NCc2ccco2)N(C(=O)Cn2nnc3ccccc32)C(C)C)c1 (stereo not given)	inactive
C=CCNC(=O)CC(=O)N/N=C/c1ccc(C(=O)OC)cc1	inactive
O=C(C1CCN(C2CC(=O)N(Cc3ccccc3)C2=O)CC1)N1CCCCCC1 (stereo not given)	inactive
Cc1ccc(S(=O)(=O)N2C(=O)CCC2C(=O)N2CCN(C)CC2)cc1 (stereo not given)	inactive
CCn1cc(C(=O)NCCCN(C)C)c(=O)c2cc(F)c(N3CCN(C)CC3)cc21	inactive
Cc1cccc(-n2nc3c(c2NC(=O)c2ccco2)CSC3)c1C	inactive
O=C(Nc1cccc(-c2cn3cccnc3n2)c1)c1ccco1	inactive
CC(=O)Nc1ccc(-n2nnnc2SCC(=O)Nc2cccc(NC(=O)c3ccco3)c2)cc1	inactive
O=C(NC1CCCCC1)n1c(=O)oc2ccc(Cl)cc21	inactive
Cc1ccc(C(=O)C(OC(=O)COc2ccccc2C)c2ccccc2)cc1 (stereo not given)	inactive

Compound	outcome
Cc1ccc(C(=O)N2CC3(C(C)C)CN(C(=O)c4ccc(C)cc4)CC(C(C)C)(C2)C3=O)cc1	inactive
COC(=O)c1cc(C#N)c(Oc2ccc(F)cc2)nc1C	inactive
Nc1nc(Nc2ccc(Cl)cc2)n[nH]1	inactive
COC(=O)CSc1nc(SCc2ccccc2Cl)nc2c1CCCC2	inactive
CCCCCNS(=O)(=O)c1cc(C)ccc1OC	inactive
CCCCn1nnnc1NCc1cc(OC)c(OC)cc1OC	inactive
COc1ccc(C(C)C)cc1S(=O)(=O)Nc1ccc(Cl)cn1	inactive
C=CCNC(=O)C(=O)NN=C1CCN(C)CC1	inactive
COc1ccc(N2CCN(C(=O)Nc3ccc(S(=O)(=O)N(C)C)cc3)CC2)cc1	inactive
CCOCCCNC(=S)Nc1cc(C)cc(C)c1	inactive
COCCSc1ccccc1C(=O)NCC1CCCO1 (stereo not given)	inactive
COc1cccc(-c2nc(-c3ccc(Br)o3)no2)c1	inactive
COCCNC(=S)N(Cc1cccnc1)Cc1ccc(OC)c(OC)c1	inactive
CCOC(=O)C1=C(C)NC(=O)NC1c1ccsc1 (stereo not given)	inactive
CC1=C(C(=O)Nc2cccnc2)C(c2ccccn2)n2nnnc2N1 (stereo not given)	inactive
CN1C(=O)CC(P(=O)(c2ccccc2)c2ccccc2)N(C)C1=O (stereo not given)	inactive
Cc1cn([C@H]2C[C@H](N=[N+]=[N-])[C@@H](CO)O2)c(=O)[nH]c1=O	inactive
COc1nsnc1NS(=O)(=O)c1ccc(NC(=S)NC(=O)c2ccncc2)cc1	inactive
C#CC(C)(CC)NC(=O)c1cc(OC)c(OC)c(OC)c1 (stereo not given)	inactive
CCn1nnc(-c2ccccc2NS(=O)(=O)c2ccc(S(=O)(=O)N3CCCCCC3)cc2)n1	inactive
Cc1nc(CC(=O)c2ccc(O)cc2O)cs1	inactive
OCCNc1ccc(Cl)cc1	inactive
CC(=O)Nc1nc(-c2ccc(Cl)cc2)nc(C)c1C(C)=O	inactive

Compound	outcome
C#CCOc1c(Cl)cc(/C=N/O)cc1OC	inactive
CC(C(=O)NC1C=CS(=O)(=O)C1)N1C(=O)/C(=C/c2ccc(Cl)cc2)SC1=S (stereo not given)	inactive
COc1cc(C)c(Cc2cnc(N)nc2N)cc1OC	inactive
CCn1cc(C(=O)O)c(=O)c2cc(Br)ccc21	inactive
Cc1ccc(OCc2nnc(SCC(=O)Nc3ccc4c(c3)OCO4)n2C)cc1	inactive
COc1ccc(NC(=O)CSc2nccn2-c2ccccc2)cc1	inactive
Cc1cc(C)c(C#N)c(SCC(O)CS(=O)(=O)Cc2ccccc2)n1 (stereo not given)	inactive
CCn1c(Cc2c(C)[nH]c3ccccc23)n[nH]c1=S	inactive
O=C1CSc2ccccc2N1Cc1ccc(F)cc1	inactive
COc1cc(C2SCC(=O)N2c2nnc(C34CC5CC(CC(C5)C3)C4)s2)cc(OC)c1OC (stereo not given)	inactive
C/C(=C\c1ccco1)C1Nc2cccc3cccc(c23)N1	inactive
CN1CCN(C(c2cccc(C(F)(F)F)c2)c2nnnn2C(C)(C)C)CC1 (stereo not given)	inactive
O=C(O)c1cc(O)c2c(c1)[C@@H]([C@H]1c3cc(C(=O)O)cc(O)c3C(=O)c3c(O[C@@H]4O[C@H](CO)[C@@H](O)[C@H](O)[C@H]4O)cccc31)c1cccc(OC3O[C@H](CO)[C@@H](O)[C@H](O)[C@H]3O)c1C2=O (stereo not given in full)	inactive
CN1CCN(c2c(F)cc3c(=O)c(C(=O)O)cn4c3c2OCN4C)CC1	inactive
COc1ccc(-n2c(=O)c3ccccc3n(CC(=O)Nc3cc(C)on3)c2=O)cc1OC	inactive
CCn1cc(C(=O)O)c(=O)c2cc(F)c(N3CCN(C(=S)NC(=O)c4ccc(F)c(F)c4)CC3)cc21	inactive
COc1ccccc1CC1(C)NC(=O)N(CC(=O)N2CC(C)OC(C)C2)C1=O (stereo not given)	inactive
CCn1nc(C(=O)O)c(=O)c2cc3c(cc21)OCO3	inactive
Cc1snc(S(=O)(=O)/C(C#N)=N\Nc2ccccc2)c1C#N	inactive
COc1ccc(N2C(=O)[C@@H]3[C@H](C2=O)[C@H]2c4ccccc4C=CN2[C@@H]3C(=O)Nc2ccccc2)cc1	inactive
CC(C)NC(=O)/C(=N\O)c1ccccc1	inactive
CC(CN1CCOCC1)C(=O)c1ccccc1 (stereo not given)	inactive
CCC(CC)C(=O)Nc1cccc(C(=O)N2CCCC2)c1	inactive

Compound	outcome
O=C(c1ccccc1)N1CCSC1=S	inactive
Cc1cc(C(C)c2ccccc2)c(O)c(CN2CCOCC2)c1C (stereo not given)	inactive
CCCCCOc1ccc(NC(=O)C(=O)NCCC2=CCCCC2)cc1	inactive
O=C(CSc1nncs1)Nc1ccc2c(c1)OCCO2	inactive
CC(O)CNc1cc(N)c([N+](=O)[O-])cc1[N+](=O)[O-] (stereo not given)	inactive
CCNC(=O)COC(=O)CCC(=O)c1cccs1	inactive
COCCNS(=O)(=O)c1cccn1-c1ncc(C(F)(F)F)cc1Cl	inactive
Cc1cc(C)cc(-n2nc(C)cc2N)c1	inactive
CCOC(=O)CN1C(=O)C(C)(C)Oc2ccc(C(=O)Nc3ccccc3OC)cc21	inactive
Cc1cccc(NC(=O)CCC(=O)OCc2ccc(Br)cc2)c1	inactive
O=C(O)C1CCC(N2C(=O)C3CCCCC3C2=O)CC1 (stereo not given)	inactive
COC(=O)c1ccc(CSc2nnnn2-c2ccccc2)o1	inactive
Cc1ccccc1-n1nc(-c2ccc(N)cc2)cc1N	inactive
Cc1cc(CNC(=O)Nc2ccc3c(c2)OCO3)nn1C	inactive
O=C(CSCc1ccccc1)Nc1ccc2c(c1)OCO2	inactive
CN(C)C(CNC(=O)Nc1cccc(Cl)c1)c1cccnc1 (stereo not given)	inactive
CC(=O)c1cccc(NC(=O)Nc2cccs2)c1	inactive
CC(=O)c1cccc(NC(=O)Nc2cc3sccc3n2C)c1	inactive
O=C(NCc1ccccn1)Nc1cccc(Cl)c1	inactive
Cc1ccccc1CS(=O)(=O)c1snnc1C	inactive
CCOC(=O)c1cnc2ccccc2c1Nc1ccc2c(c1)OCCO2	inactive
CCOC(=O)c1cnc2ccc(OC)cc2c1Nc1ccc2c(c1)OCCO2	inactive
Cc1cc(Nc2ccccc2F)n2ncnc2n1	inactive

Compound	outcome
Cc1nn(-c2ncc(C(F)(F)F)cc2Cl)c(=O)n1-c1cccc(Cl)c1	inactive
N/C(=N\OC(=O)Nc1ccc(Cl)cc1)c1ncc(C(F)(F)F)cc1Cl	inactive
CCCCNC(=O)OC1CCS(=O)(=O)C1 (stereo not given)	inactive
Cc1ccc2nc(-c3ccc(Br)o3)oc(=O)c2c1	inactive
COC(=O)C1=C(C)N(C)C(=O)/C1=C\c1ccco1	inactive
C=CC1=C(C(=O)O)N2C(=O)[C@@H](NC(=O)/C(=N\O)c3csc(N)n3)[C@H]2SC1 (stereo in doubt)	inactive
O=C1CC(SCc2nc3ccccc3[nH]2)C(=O)N1c1ccc(Cl)cc1 (stereo not given)	inactive
O=C(NC1CCCCC1)C(c1ccncc1)N(CC1CCCO1)C(=O)C(F)(F)F (stereo not given)	inactive
O=C(Nc1ccc(Cl)cc1)N1CC=CCC1	inactive
Cn1cccc1CC(=O)NNC(=S)Nc1ccc(Cl)cc1	inactive
CCC(CC)c1nnc(NC(=O)Oc2ccccc2)s1	inactive
CCN(CC(=O)N1CCN(Cc2ccccc2)CC1)S(=O)(=O)c1ccc(F)cc1	inactive
Cc1ccccc1NC(=O)Nc1cccs1	inactive
S=C(Nc1ccc2snnc2c1)N1CCN(c2ccccn2)CC1	inactive
COc1ccccc1NC(=S)NC(=O)C(C)(C)C	inactive
CCN(CC)CCN(Cc1cc2cc3c(cc2[nH]c1=O)OCCO3)C(=O)NC1CCCCC1	inactive
Nc1ccc2c(c1)C(=O)N(CC1CCCO1)C2=O (stereo not given)	inactive
Nc1ccc2oc3ccccc3c2c1	inactive
CCOC(=O)c1cn(CC)c2cc(N3CCOCC3)c(F)cc2c1=O	inactive
CCCc1cc(N2CCN(c3ccccn3)CC2)n2nc(C)c(-c3ccccc3)c2n1	inactive
CCCN(CCC)CCCNS(=O)(=O)c1ccc2c(c1)oc(=O)n2C	inactive
O=C(O)CCc1nn2c3ccccc3n(CC(=O)c3ccccc3)c2nc1=O	inactive
COC(=O)Cn1c(C)nc2ccccc21	inactive
